Source: PubChem BioAssay
Results with a measured potency or affinity are listed apart. The source made the active and inactive calls.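 How the source made its calls: active means fitted dose curve reaches 40% lysis signal rise at or below the highest valid concentration tested for that sample; inconclusive means flat fit between 30% and 70%, or poor curve fit; inactive means signal falls, stays flat within 30%, or no crossing.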

assay: inducers of Cryptococcus neoformans cell lysis, dose response, AK release luminescence, cherry-picks (AID 687000);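 further: luminescent detection of adenylate kinase leaking from lysed yeast; 0% = median neutral control signal and 100% = double that signal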; conditions: C. neoformans lysis, adenylate kinase release luminescence, 4 h, 100% = twice the neutral-control signal; series mostly up to 15 µM; lysis activity: at the top concentration

Lysis activity, inactive:
Cc1ccc(S(=O)(=O)N(C)C[C@@H]2Oc3ccc(NS(=O)(=O)c4ccc(Cl)cc4)cc3CC(=O)N([C@@H](C)CO)C[C@@H]2C)cc1 0.905%, C[C@H](O)C#Cc1cnc2c(c1)C(=O)N([C@@H](C)CO)C[C@@H](C)[C@@H](CN(C)C(=O)Cc1ccncc1)O2 -0.72%, COc1ccc(-n2ncc3c(SCC(=O)N4CCN(c5ccccc5OC)CC4)ncnc32)cc1 -23.5%, CC(=O)N1[C@@H]2CN(S(=O)(=O)c3ccccc3F)c3ccccc3[C@@H]2[C@@H]1CO -0.157%, COCC(=O)NC[C@H]1N[C@H](CO)[C@@H]1c1ccc(C2=CCCC2)cc1 3.41%, CCC(C)(NC=O)C(=O)Nc1c(C)cccc1C (centres undefined) -11.1%, CO[C@@H]1CN(C)C(=O)c2ccc(NC(=O)NC(C)C)cc2OC[C@H](C)NC[C@@H]1C 0.787%, CNC(=O)C[C@@H]1CC[C@@H]2[C@H](COC[C@@H](O)CN2C(=O)Nc2ccc3c(c2)OCO3)O1 2.9%, CNC[C@@H]1OCCCC[C@H](C)Oc2ccc(NC(=O)c3ccccc3)cc2C(=O)N([C@@H](C)CO)C[C@@H]1C -3.82%, COc1cccc(-c2cn(CC[C@@H]3CC[C@H](NC(C)=O)[C@@H](CO)O3)nn2)c1 20.4%, O=C(C[C@@H]1CC[C@@H]2[C@H](COC[C@H](O)CN2Cc2cccc(C(F)(F)F)c2)O1)NCc1ccc(Cl)cc1 -7.49%, CO[C@H]1CN(C)C(=O)c2ccc(NC(=O)C3CC3)cc2OC[C@@H](C)N(Cc2ccc(F)cc2)C[C@@H]1C 3.44%, C[C@@H]1CN([C@H](C)CO)C(=O)c2cc(NC(=O)CCC(F)(F)F)ccc2O[C@@H](C)CCCCO[C@@H]1CN(C)C(=O)c1ccncc1 3.7%, C[C@@H]1CN([C@@H](C)CO)C(=O)c2cc(-c3ccc(C#N)cc3)cnc2O[C@@H]1CN(C)C(=O)Nc1ccc(F)cc1 0.531%, CO[C@H]1CN(C)C(=O)c2cc(NC(=O)C3CCOCC3)ccc2OC[C@@H](C)NC[C@H]1C -5.76%, CN1C(=O)c2cccc3c(S(=O)(=O)N(C)C)ccc1c23 3.59%, N#Cc1ccc(C23CC4(C2)[C@H](CN(Cc2ccc(-c5ccccc5)cc2)[C@@H]4c2ccccc2)C3c2ccc(C(F)(F)F)cc2)cc1 (some centres undefined) 2.56%, CN1C(=O)c2cc(NS(=O)(=O)c3cccc(F)c3)ccc2OC[C@@H]2O[C@@H](CC(=O)O)CC[C@H]21 12.7%, COCC#Cc1cnc2c(c1)C(=O)N([C@@H](C)CO)C[C@@H](C)[C@@H](CN(C)C(=O)C1CC1)O2 -7.93%, CC(=O)N1[C@@H](CO)[C@H](c2ccc(-c3ccccc3)cc2)[C@@H]1CNC(=O)C1CC1 -10.5%, O=C(NCC[C@H]1CC[C@H](NS(=O)(=O)c2ccc(F)cc2)[C@@H](CO)O1)c1ccc2c(c1)OCO2 12.6%, COCCNC(=O)C[C@@H]1C[C@H]2c3cc(NC(=O)C4CCC4)ccc3O[C@H]2[C@@H](CO)O1 -3.94%, COc1ccc(-n2cc(CNCCc3nc(C)cc(C)n3)c(-c3ccccc3Cl)n2)cc1 -17%, C[C@H]1CCCCO[C@H](CN(C)Cc2ccncc2)[C@@H](C)CN([C@@H](C)CO)C(=O)c2cc(NC(=O)CCCN(C)C)ccc2O1 2.37%, COCC(=O)N1C[C@H](C)[C@H](OC)CN(C)C(=O)c2ccc(NC(=O)NC(C)C)cc2OC[C@@H]1C -23.9%, COc1ccc(N2CCN(C(=O)CSc3ncnc4c3cnn4-c3ccc(OC)cc3)CC2)cc1 -4.61%, CC(=O)NC[C@H]1[C@@H](c2ccc(C3=CCCC3)cc2)[C@@H](CO)N1C(=O)NC(C)C 5.44%, O=C(C[C@@H]1CC[C@H]2[C@@H](COC[C@@H](O)CN2C(=O)Nc2ccc(Cl)cc2)O1)NCCc1ccncc1 -56%, O=C(c1cccc(Br)c1)N1CCN(c2ccccn2)CC1 -2.94%, C[C@H]1CN([C@@H](C)CO)C(=O)Cc2cc(NC(=O)Nc3ccccc3)ccc2O[C@H]1CN(C)C(=O)Nc1ccc2c(c1)OCO2 1.84%, O=C(CN(c1ccc(F)cc1)S(=O)(=O)c1ccccc1)NC1CCCCCC1 -2.88%, C[C@@H]1CN([C@@H](C)CO)C(=O)c2cc(NC(=O)Nc3ccc4c(c3)OCO4)ccc2O[C@H]1CN(C)Cc1ccc(Oc2ccccc2)cc1 15.9%, O=C(Nc1ccc(F)cc1)N1C[C@H]2[C@@H](c3ccccc31)[C@@H](CO)N2Cc1cocn1 -18.3%, C[C@@H]1CCCCO[C@@H](CN(C)Cc2ccncc2)[C@@H](C)CN([C@H](C)CO)C(=O)c2cc(NC(=O)c3ccncc3)ccc2O1 -3.16%
